The record followed here is PubChem BioAssay AID434989 (The Scripps Research Institute Molecular Screening Center, 2010).

Hit rate of the full screen: of about 330,000 compounds, about 1,400 (0.42%) were called active.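 The calls were made as follows: active = inhibition above its plate's threshold, mean inhibition of all tested compounds on the plate plus 3 SD (cut at about 37% in these data); inactive = the rest.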 The sample as a whole holds a higher share of actives than the screen did.

As a reminder, the inhibition is the relative decrease from the control value, in per cent.

The target of the assay is Orexin/Hypocretin receptor type 1 (Homo sapiens) (UniProt O43613). Nature of the assay: blockers of orexin-A calcium signaling via HCRTR1 – fluorescence, CHO/OX1R cells, Fluo-8 calcium, primary screen (AID 434989).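 Also: 0% = orexin A challenge wells and 100% = SB-334867-A antagonist wells.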 The settings on record: Fluo-8 calcium fluorescence, at 5 µM, hits give high values.
Sequence of Orexin/Hypocretin receptor type 1 (Homo sapiens) (O43613 whole entry, looked up): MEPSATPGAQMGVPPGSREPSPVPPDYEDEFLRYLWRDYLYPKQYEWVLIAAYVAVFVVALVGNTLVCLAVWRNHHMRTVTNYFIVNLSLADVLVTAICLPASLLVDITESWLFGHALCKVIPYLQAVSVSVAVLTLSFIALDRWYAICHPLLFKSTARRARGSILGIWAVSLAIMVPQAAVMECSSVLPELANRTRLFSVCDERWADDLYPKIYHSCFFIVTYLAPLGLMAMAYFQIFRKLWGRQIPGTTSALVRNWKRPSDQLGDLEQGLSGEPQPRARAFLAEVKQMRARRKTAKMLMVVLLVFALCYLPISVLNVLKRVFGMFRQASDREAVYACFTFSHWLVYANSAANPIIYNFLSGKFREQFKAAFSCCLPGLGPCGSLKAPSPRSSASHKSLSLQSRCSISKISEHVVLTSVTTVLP
In the case of `CCCCn1c(N)c(N(CCOC)C(=O)c2cccc(OCc3ccccc3)c2)c(=O)[nH]c1=O`, the inhibition is -25.9% (inactive).

For the compound `CC(=O)c1c(C)[nH]c(C(=O)COC(=O)c2cccs2)c1C`, the inhibition was -11.4% (inactive). Regarding `NC(N)=N/N=C/c1ccc(OCc2ccc(Cl)cc2Cl)cc1`, the inhibition is 60% (active).

With `CC1CCCCC1NC(=O)Cn1c(=O)cnc2ccccc21` (stereo unspecified), the inhibition is -6.73% (inactive). As to `O=C1C=CN2CCCC2CC1` (stereo unspecified), the inhibition is -11.6% (inactive). With `COc1ccc(NC(=O)CNc2cc(S(=O)(=O)N3CCOCC3)ccc2N2CCOCC2)c(OC)c1`, the inhibition is -10.3% (inactive). Next, `COc1cc(/C=C2/SC(=S)N(Cc3ccccc3)C2=O)cc(OC)c1O`: 31.2% (inactive); `Nc1ncnc2c1ncn2[C@@H]1O[C@H](CNCc2cccn2-c2nccs2)[C@@H](O)[C@H]1O`: -6.54% (inactive). As for `CCC(C(=O)NCc1ccc(OC)cc1)n1nc(C)n2c(cc3occc32)c1=O` (stereo unspecified), the figure is -43.4% (inactive). As to `CCCc1nc2c(c(=O)c3ccccc3n2C)c(=O)n1C1CCCCCC1`, the inhibition was 41.5% (active). As for `O=C(NNS(=O)(=O)c1c(F)cc(F)c(Cl)c1F)C12CC3CC(CC(C3)C1)C2`, the figure is 4.78% (inactive). On to `Cc1cccc(OCC(=O)NC(=S)Nc2ccccc2N2CCOCC2)c1`, for which the inhibition was -22.4% (inactive). For `COc1cc(/C=C/C(=O)OCC(=O)NC2CC2)cc(OC)c1OC`, the inhibition was -7.25% (inactive).

For the compound `N#C/C(=C1/CCCN1)c1ccccn1`, the inhibition is -3.72% (inactive). For the compound `O=C(c1cc(COc2ccc(F)c(F)c2)on1)N1CCOCC1`, the inhibition was -5.38% (inactive). On to `CCCCNc1c(-c2ccc(OC)c(Sc3ccc(OC)cc3)c2)nc2ccc(Cl)cn12`, for which the inhibition was -30.4% (inactive). With `CC(C)(C)OC(=O)C[C@@H]1C/C=C\C[C@@H](CC(=O)NCCO)C(=O)N[C@H](Cc2c[nH]c3ccccc23)COC1=O`, the inhibition was -10.6% (inactive). As for `O=C(CNC(=O)c1ccccc1)Oc1ccc([N+](=O)[O-])cc1`, the figure is -4.15% (inactive); as for `C[C@H](CO)N1C[C@H](C)[C@@H](CN(C)S(=O)(=O)c2ccc(F)cc2)Oc2c(NC(=O)Nc3ccccc3)cccc2C1=O`, -5.33% (inactive). Next, `CC[C@]12c3[nH]c4ccc(Cl)cc4c3CCN1C(=O)[C@@H](CC(=O)NCCCOC)C[C@@H]2C(=O)N1CCN(C(=O)C2CC2)CC1`: -13.7% (inactive); `COc1ccc(C2=Nn3c(nnc3-c3ccccc3OC)SC2)cc1OC1CCCC1`: -19.5% (inactive); `COc1ccc(-c2sc3ccc(OC)cc3c2C#Cc2ccccn2)cc1`: -20.1% (inactive). Consider `COc1ccc2sc(-c3ccc(N(C)C)cc3)c(C#CCO)c2c1`, for which the inhibition is 61% (active). As for `N#Cc1nc(-c2cccc3ccccc23)oc1N`, the figure is 56% (active). As for `CC1CCN(c2oc(-c3ccccc3F)nc2C#N)CC1`, the inhibition is -6.67% (inactive).

For the compound `CN(C(=O)CN(CCO)CC(=O)N(C)C(C)(C)Cc1ccccc1)C(C)(C)Cc1ccccc1`, the inhibition was 68.2% (active). Next, `O=C(COC(=O)/C=C/c1cccc(Cl)c1)NCc1cccs1`: -21.7% (inactive); `O=C1[C@@H](c2ccccc2)[C@@H](c2ccccc2)N1c1cccnc1`: 42.8% (inactive); `O=C(NC(Nc1nc2ccc([N+](=O)[O-])cc2s1)(C(F)(F)F)C(F)(F)F)c1ccccc1`: 59.4% (active). Regarding `O=C(COC(=O)COc1ccccc1F)Nc1cccc(S(=O)(=O)N2CCCCC2)c1`, the inhibition is -27.3% (inactive). Consider `CCCCCCCCCCOC(=O)Cn1c(COc2cccc(OC)c2)[n+](C)c2ccccc21`, for which the inhibition was 41.4% (active).

Regarding `COC(=O)c1cccc(NC(=O)c2cccc(N3C(=O)CCC3=O)c2)c1`, the inhibition is 13.2% (inactive). Consider `CN(C)S(=O)(=O)c1cccc(NC(=O)Cc2ccsc2)c1`, for which the inhibition is -7.6% (inactive). Take `COc1ccc(S(=O)(=O)N2CCCCCC2)cc1NC(=O)Cc1ccc(OC)c(OC)c1`: the inhibition is -23.5% (inactive). For `CC(C#N)OC(=O)c1cccnc1SCC(=O)Nc1ccc2c(c1)OCO2` (stereo unspecified), the inhibition is -1.89% (inactive). For the compound `Fc1ccccc1/C=N/n1c(-c2cccnc2)n[nH]c1=S`, the inhibition is -5.34% (inactive).

As to `C=CC[C@@H](Cc1ccc(F)cc1)C(=O)OC[C@H]1CCCN1C(=O)[C@H](CC=C)CC(=O)N(CCO)Cc1ccccc1`, the inhibition is 24.4% (inactive). In the case of `CCOC(=O)C1=CN(Cc2ccc(Br)cc2)S(=O)(=O)N(C)C1C` (stereo unspecified), the inhibition was -12.4% (inactive). As to `COc1ccc(C(=O)NC2CCCc3c2cnn3-c2cccc(C)c2C)c(OC)n1` (stereo unspecified), the inhibition was 44.8% (active).

As to `CCn1c(=S)[nH]c2cc(S(=O)(=O)N3CCOCC3)ccc21`, the inhibition was -24.1% (inactive). Consider `COCCNC(=S)N/N=C/c1c(C)[nH]c2ccccc12`, for which the inhibition is -0.83% (inactive). Turning to `O=C(C[C@@H]1C/C=C\CCC(=O)OC[C@@H]2CCCN2C1=O)NCCO`, the inhibition is -14.7% (inactive). `CCN(C(=O)COC(=O)CCC(=O)c1cccs1)C1CCCCC1`: the inhibition was -13.9% (inactive). With `C=CCn1c(SCC(=O)Nc2nc3ccccc3s2)nnc1-c1ccccc1O`, the inhibition is 68% (active). As for `CC(=O)N1CCCc2cc(S(=O)(=O)N3CCCC(C(=O)NCc4ccc(Cl)cc4)C3)ccc21` (stereo unspecified), the figure is -22.5% (inactive). On to `CCOc1ccccc1Nc1ccc2nonc2c1[N+](=O)[O-]`, for which the inhibition was -9.48% (inactive). On to `COc1ccc(NC(=O)C2CCCN(S(=O)(=O)c3cccc4cccnc34)C2)cc1` (stereo unspecified), for which the inhibition is -34.5% (inactive). As for `CCN(CC)c1ccc(/C=N/NC(=O)CNC(=O)c2cccnc2)cc1`, the figure is -5.59% (inactive); as for `CCN(CC(=O)Nc1ccccc1OC)C(=O)CC1CC2CCC1C2` (stereo unspecified), -19.5% (inactive). For the compound `CCN(CC)S(=O)(=O)c1ccc(N(C)Cc2cccc(OC)c2OC)nc1`, the inhibition was 39% (active). In the case of `CC(NC(=O)COC(=O)CCC(=O)c1ccc(Cl)cc1)c1ccccc1` (stereo unspecified), the inhibition is -2.79% (inactive). For `CCCCCCCC(=O)NC(Nc1ccccc1OC)C(Cl)(Cl)Cl` (stereo unspecified), the inhibition is 51.6% (active). For `CCOC(=O)[C@H]1[C@H]2COc3ccccc3[C@@H]2N2C(=O)CN(Cc3ccccc3)C(=O)[C@@]12C`, the inhibition is -30.6% (inactive). For the compound `CC1(C)C=Cc2c(ccc3c2OC[C@@H](c2ccc(O)cc2O)C3)O1`, the inhibition is 47.2% (active). For the compound `CCN(CC)S(=O)(=O)c1ccc(N2CCCC2)c(NC(=O)c2ccc([N+](=O)[O-])o2)c1`, the inhibition is 25.1% (inactive).

On to `COc1cccc2sc3cc(NCC[C@@H]4CCCN4C)ccc3c(=O)c12`, for which the inhibition was -2.27% (inactive). Consider `NCCN1CCN2C(=O)CN(C(=O)c3ccccc3)CC12` (stereo unspecified), for which the inhibition was 3.19% (inactive). In the case of `O=C(COC(=O)c1ccc([N+](=O)[O-])o1)NC12CC3CC(CC(C3)C1)C2`, the inhibition is -17.3% (inactive). For the compound `O=C(NCC(=O)N1CCCC(C(F)(F)F)C1)c1ccccc1F` (stereo unspecified), the inhibition is 0.97% (inactive). On to `CCn1c(COc2cccc(OC)c2)nnc1SCC(=O)N1CCOCC1`, for which the inhibition is -6.58% (inactive).

With `COc1ccc2sc(-c3ccc(N(C)C)cc3)c(-c3ccc4cc[nH]c4c3)c2c1`, the inhibition is 1.84% (inactive). With `C#CCOCCOCCOCCNc1nc(N2CCN(C(=O)[C@H](CO)n3cc([C@@H](N)C(C)C)nn3)CC2)nc(N2CCN(C(=O)[C@H](CCC(=O)O)n3cc([C@@H](N)[C@H](C)CC)nn3)CC2)n1`, the inhibition was 0.47% (inactive). Next, `COc1cccc(-c2sc3ccc(OC)cc3c2-c2ccc(OCCN3CCCCC3)cc2)c1`: 29.6% (inactive). With `Oc1cccc(/C=N/Nc2ccc(Cl)nn2)c1O`, the inhibition is -18.9% (inactive). Regarding `Oc1ccc(N=Nc2nccs2)c(O)c1`, the inhibition was -44.9% (inactive).

For `O=C(NCCc1ccco1)c1ccc(OCc2cn3ccccc3n2)cc1`, the inhibition is -20.6% (inactive). As for `COc1ccc(S(=O)(=O)Nc2cccc3c2O[C@H](CN(C)S(=O)(=O)c2ccc(OC)cc2)[C@@H](C)CN([C@H](C)CO)C3=O)cc1`, the figure is -20.8% (inactive). Turning to `COc1ccc(CNc2nc(NCc3ccc(OC)cc3)c3ncn(C4CCCC4)c3n2)cc1`, the inhibition was -5.92% (inactive). As to `CCCC(=O)NC(Nc1ccccc1OC)C(Cl)(Cl)Cl` (stereo unspecified), the inhibition is -0.68% (inactive).

As for `COc1ccccc1NC(=O)CCCc1c[nH]c2ccccc12`, the inhibition is -3.22% (inactive).

Turning to `c1ccc2c(c1)OCC(CNc1ncnc3nc[nH]c13)O2` (stereo unspecified), the inhibition was 90.5% (active). On to `C[N+](C)(CCCCCC[N+](C)(C)CCCN1C(=O)c2cccc3cccc(c23)C1=O)CCCN1C(=O)c2cccc3cccc(c23)C1=O`, for which the inhibition is -0.77% (inactive).

As to `Cc1cc(N2CCCC2=O)cc(C)c1S(N)(=O)=O`, the inhibition was 44.7% (active). For `Cc1ccc(O)c(NC(=O)COc2cc(C)ccc2C)c1`, the inhibition was 2.38% (inactive). In the case of `COc1cc(OC)c(C(=O)NNC(=O)c2ccccc2-n2cccc2)cc1OC`, the inhibition is -4.23% (inactive). Turning to `Cc1cc(N2C(=O)C(O)=C(C(=O)c3ccc(C)o3)C2c2ccc(OCc3ccccc3)cc2)no1` (stereo unspecified), the inhibition was -19.8% (inactive).

With `COc1ccc(Nc2ccc([N+](=O)[O-])cn2)cn1`, the inhibition is -22.9% (inactive). In the case of `Cc1ccc(S(=O)(=O)NC[C@H]2O[C@@H](n3cnc4c(N)ncnc43)[C@H](O)[C@@H]2O)s1`, the inhibition was -0.44% (inactive). `O=C(NCCN1C(=O)S/C(=C\c2cccnc2)C1=O)c1cccc(OC(F)F)c1`: the inhibition was -28.3% (inactive). Next, `CCNC(=O)N(CC)C[C@H]1N[C@@](CC)(C(=O)OC)[C@H]2C(=O)N(Cc3ccccc3)C(=O)[C@@H]12`: 4.29% (inactive).

Take `CCN(CC)CCCNC(=O)CCc1ccccc1`: the inhibition is -15% (inactive).
